Where “and” joins values, the source holds several entries; their conditions need not be identical. Equal values may be shown once. Records with an inconclusive call do not appear. Some structures have more than one record in an assay (separate samples or runs), and their calls can disagree. Calls of active or inactive are those of the source. The calls were made as follows, unless noted: active = hit-call score of the fitted dose curve at least 0.9, where 1 is the maximum; inactive = score below 0.9.
Tests used:
[1] = CCTE_Shafer_MEA_dev_mutual_information_norm: CCTE's Neural Network Formation Assay for Mutual Information Normalization, Shafer Lab (AID 2284091);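 as to AC50: mutual information between electrodes summarised as area under curve across four recording days; potency is for a decrease in mutual information relative to DMSO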
How it was run: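 Exposure of primary rat cortical neurons began at plating and ran to DIV 12, with full media and treatment renewal after DIV 5 and 9 recordings. Mutual information AUC (DIV 5–12) was analysed for loss versus DMSO.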

[2] = CCTE_Shafer_MEA_dev_correlation_coefficient_mean: CCTE's Neural Network Formation Assay for Mean Correlation Coefficient, Shafer Lab (AID 2284093);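 as to AC50: well mean pairwise spike train correlation integrated as AUC over recording days 5 to 12; potency fitted for loss of correlation relative to DMSO vehicle wells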
How it was run: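 Rat cortical cultures, 1.5 x 10^5 cells/well, dosed from day 0 for 12 days. Spontaneous spikes recorded DIV 5/7/9/12; electrode-pair correlation coefficients averaged, AUC taken. Fit in loss direction vs DMSO.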

[3] = UKN2_HCS_IMR90_neural_migration: University of Konstanz (UKN) Leist Lab Neural Crest Cell Migration Assay in human induced IMR90 Pluripotent Stem Cells (UKN2) (AID 2284204); details: actives raise or lower the signal
How it was run: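 Using a 96-well stopper format with PLO/laminin/fibronectin coating, neural crest cells from iPSC migrate in cytokine-supplemented N2-S medium; after 24 h, chemicals are applied for a further 24 h, then cells are imaged after dye staining.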

[4] = IUF_NPC1b_proliferation_BrdU_72hr: Leibniz Research Institute for Environmental Medicine (IUF) 72-hour Neural Progenitor Cell Bromodeoxyuridine (BrdU) Proliferation Assay (NPC1b) (AID 2284207)
How it was run: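 Neural progenitor spheres of human fetal origin are treated for three days; BrdU added for the last 16 h is quantified by luminescence ELISA, with DMSO as baseline and EGF/FGF omission as positive control.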

[5] = IUF_NPC1a_proliferation_area_72hr: Leibniz Research Institute for Environmental Medicine (IUF) 72-hour Neural Progenitor Cell Proliferation Area Assay (NPC1a) (AID 2284208)
How it was run: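 Read-out: increase in sphere area over 72 h by automated phase-contrast imaging, fitted in positive direction versus DMSO baseline. One hNPC sphere (0.25-0.35 mm) per well in EGF/FGF medium; growth-factor withdrawal served as positive control.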

[6] = IUF_NPC1_viability_72hr: Viability Assessment at 72 hours in the Leibniz Research Institute for Environmental Medicine (IUF) Neural Progenitor Cell Proliferation Assay (NPC1) (AID 2284209)
How it was run: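 Spheres of primary human neural progenitors were plated singly in proliferation medium and treated for 72 h. Mitochondrial reduction of resazurin was then measured by fluorescence and analysed against DMSO controls.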

[7] = CCTE_Mundy_HCI_Cortical_Synap_Neur_Matur_NeuriteSpotCountPerNeuriteLength: CCTE's Synaptogenesis and Neurite Maturation Assay in rat cortical cells for Neurite Spot Count per Neurite Length, Mundy Lab (AID 2284210)
How it was run: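 Neurite-associated synapse density (synaptophysin puncta per unit neurite length) is measured by fluorescence high-content imaging in rat cortical cultures treated from DIV 7 and fixed at DIV 12, with DMSO as negative control.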

[8] = CCTE_Mundy_HCI_Cortical_Synap_Neur_Matur_BPCount: CCTE's Synaptogenesis and Neurite Maturation Assay in rat cortical cells for Branch Point Count, Mundy Lab (AID 2284211)
How it was run: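 HCI read-out of branch points from MAP2/synaptophysin/Hoechst immunofluorescence; rat cortical cultures, AraC DIV 5, dosing DIV 7, fixed DIV 12; fit in positive direction vs DMSO baseline.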

[9] = CCTE_Mundy_HCI_Cortical_NOG_NeuriteCount: CCTE's Neurite Outgrowth Assay in rat cortical cells for Neurite Count, Mundy Lab (AID 2284212);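 also: cells fixed about two days after chemical exposure began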
How it was run: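 Rat cortical primary cells; compound added 2 h post-plating, 1/10 dilution of working solution. Anti-betaIII-tubulin/AF488 ICC; ArrayScan neurite count vs DMSO.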

[10] = CCTE_Mundy_HCI_Cortical_NOG_NeuriteLength: CCTE's Neurite Outgrowth Assay in rat cortical cells for Neurite Length, Mundy Lab (AID 2284213);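 as to AC50: neurites imaged about 48 to 50 h after chemical exposure began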
How it was run: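 First, rat primary cortical cells were plated and, 2 h later, given test chemical as a 1/10 dilution. Finally, βIII-tubulin immunostaining enabled automated imaging of neurite length.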

[11] = CCTE_Mundy_HCI_Cortical_Synap_Neur_Matur_NeuriteLength: CCTE's Synaptogenesis and Neurite Maturation Assay in rat cortical cells for Neurite Length, Mundy Lab (AID 2284214)
How it was run: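 Cultures of rat primary cortical cells received chemical at DIV 7 and were fixed at DIV 12, after glial arrest with AraC at DIV 5. Neurite length was measured by automated imaging of MAP2 immunofluorescence.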

[12] = CCTE_Mundy_HCI_Cortical_Synap_Neur_Matur_NeuriteSpotCountPerNeuron: CCTE's Synaptogenesis and Neurite Maturation Assay in rat cortical cells for Neurite Spot Count per Neuron Count, Mundy Lab (AID 2284215)
How it was run: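 Rat primary cortical cells received AraC at DIV 5, then chemicals with a media change at DIV 7, and were fixed at DIV 12. Synaptophysin puncta on MAP2-stained neurites per neuron were counted by high-content imaging, fitted relative to DMSO.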

[13] = CCTE_Mundy_HCI_Cortical_Synap_Neur_Matur_SynapseCount: CCTE's Synaptogenesis and Neurite Maturation Assay in rat cortical cells for Synapse Count, Mundy Lab (AID 2284218)
How it was run: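 Cells were plated, allowed 2 hr to attach, treated with AraC at DIV 5, then exposed to chemicals from DIV 7 until DIV 12. After fixation and MAP2/synaptophysin immunolabelling, synapses per neuron were quantified by automated imaging against DMSO.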

[14] = CCTE_Mundy_HCI_hN2_NOG_NeuriteCount: CCTE's Neurite Outgrowth Assay in human hN2 cells for Neurite Count, Mundy Lab (AID 2284219; active = hit-call score of the fitted dose curve at least 0.9, where 1 is the maximum)
How it was run: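 In this morphology assay, hNP1-derived neurons received test chemical 2 h post-plating and were fixed two days later in warm paraformaldehyde/sucrose containing Hoechst 33342. Neurites, labelled by rabbit anti-βIII-tubulin (1:800) and Alexa Fluor-488 (1:500), were counted automatically.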

[15] = CCTE_Mundy_HCI_hN2_NOG_NeuriteLength: CCTE's Neurite Outgrowth Assay in human hN2 cells for Neurite Length, Mundy Lab (AID 2284220; active = hit-call score of the fitted dose curve at least 0.9, where 1 is the maximum)
How it was run: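 Using βIII-tubulin immunofluorescence and Hoechst nuclear counterstain, this component quantifies neurite length in hNP1-derived neurons.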

[16] = CCTE_Mundy_HCI_hN2_NOG_NeuronCount: CCTE's Neurite Outgrowth Assay in human hN2 cells for Neuron Count, Mundy Lab (AID 2284221; active = hit-call score of the fitted dose curve at least 0.9, where 1 is the maximum)
How it was run: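 Read-out is the number of betaIII-tubulin-positive neurons imaged by automated high-content analysis, with DMSO as negative control.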

[17] = CCTE_Mundy_HCI_Cortical_Synap_Neur_Matur_CellBodySpotCount: CCTE's Synaptogenesis and Neurite Maturation Assay in rat cortical cells for Cell Body Spot Count, Mundy Lab (AID 2284223)
How it was run: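 Rat primary cortical cultures received AraC at DIV 5 to arrest glia, were dosed with chemical at DIV 7 with media change, and were fixed at DIV 12 (288.33 h). Synaptophysin puncta on MAP2-positive cell bodies per neuron were counted by high-content imaging versus DMSO.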

[18] = CCTE_Mundy_HCI_hNP1_Pro_ResponderAvgInten: CCTE's Proliferation Assay in human neuroprogenitor cells, Mundy Lab (AID 2284224; active = hit-call score of the fitted dose curve at least 0.9, where 1 is the maximum;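 also: human neural progenitor cells hNP1 derived from WA09 embryonic stem cells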)
How it was run: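 Human neuroprogenitors (hNP1, WA09 lineage) receive test chemical after 40 to 44 hours of attachment. A four-hour BrdU pulse begins twenty hours later, followed by fixation and high content imaging; signal is referenced to DMSO controls.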

[19] = TAMU_PeakParms_SingleDonor1434_Chronotropy: Texas A&M University (TAMU) 1.5-hr Human Induced Pluripotent Stem Cell (iPSC)-derived Cardiomyocytes Calcium (Ca+2) Flux Assay for Cardiotoxicity: Chronotropy (changes in peak frequency) (AID 2284217); details: actives raise or lower the signal
How it was run: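 iPSC-CMs, donor 1434; 4 conc (0.2–100 uM), 0.5% v/v DMSO, 90 min, 37C/5% CO2; Ca2+ flux fluorescence → peak.freq.avg; peak.freq.avg = 0 dropped; bidirectional fit vs DMSO; EC05 POD.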

[20] = UKN4_HCS_LUHMES_neurite_outgrowth: University of Konstanz (UKN) Leist Lab Neurite Outgrowth Assay in human LUHMES cells (UKN4) (AID 2284206); details: actives raise or lower the signal
How it was run: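 Human LUHMES cells were differentiated for two days, replated and treated with chemicals for 24 h. Neurite outgrowth was quantified as calcein-stained neurite area by HCS imaging, fitted bidirectionally relative to DMSO.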

Measured: AC50

CCOP(=S)(Oc1cnc(C(C)(C)C)nc1)OC(C)C (stereo not given)
active: [1] 80.9 µM and 13.4 µM | [2] 79.7 µM and 17.4 µM | [4] 12.8 µM | [7] 16.5 µM | [8] 25.2 µM | [9] 26.4 µM | [10] 26.1 µM | [11] 20.1 µM | [12] 16.2 µM | [13] 16.6 µM | [16] 79.3 µM | [17] 14.6 µM | [18] 77.6 µM
inactive: [3] | [5] | [6] | [7] | [8] | [9] | [10] | [11] | [12] | [13] | [14] | [15] | [17] | [18]

CC(C)[C@H](C(=O)O[C@H](C#N)c1cccc(Oc2ccccc2)c1)c1ccc(Cl)cc1
active: [1] 189 nM | [2] 0.564 µM

CCOP(=S)(OCC)Oc1cc(C)nc(C(C)C)n1
inactive: [1] | [2] | [4] | [5] | [6] | [7] | [9] | [10] | [12] | [13] | [17] | [18]
active: [1] 50000 nM | [2] 50 µM | [8] 50 µM | [11] 50 µM

CCOP(=S)(OCC)Oc1ccc([N+](=O)[O-])cc1
active: [7] 20.9 µM | [8] 2.98 µM | [9] 23.7 µM | [11] 15 µM | [12] 15 µM | [13] 15 µM
inactive: [1] | [2] | [10] | [19] | [17]

CCCCSP(=O)(SCCCC)SCCCC
active: [1] 29.3 µM and 18.4 µM | [2] 29.6 µM and 35 µM | [4] 87.2 µM | [7] 14 µM | [8] 50 µM and 14 µM | [9] 77.8 µM and 49.9 µM | [10] 86.1 µM and 75.3 µM | [11] 50 µM and 14.2 µM | [12] 66.3 µM and 12.9 µM | [13] 73.5 µM and 15.5 µM | [17] 22.9 µM | [18] 50 µM and 74.1 µM
inactive: [3] | [5] | [7] | [17]

CCOP(=S)(OCC)SCCSCC
not listed: [3] | [14] | [15] | [16] | [19] | [20]
inactive: all other assays above

C#CCC1=C(C)C(OC(=O)C2C(C=C(C)C)C2(C)C)CC1=O (stereo not given)
active: [1] 303 nM | [2] 3 µM

CON=C(C(=O)OC)c1ccccc1CON=C(C)c1cccc(C(F)(F)F)c1
inactive: [4]
active: [1] 671 nM and 812 nM | [2] 941 nM and 501 nM | [3] 15.2 µM | [5] 9.57 µM | [6] 32.8 µM | [7] 0.489 µM | [8] 0.446 µM | [9] 1.2 µM | [10] 1.14 µM | [11] 0.954 µM | [12] 0.32 µM | [13] 0.664 µM | [17] 3.43 µM | [18] 79.9 µM

CC(=NC#N)N(C)Cc1ccc(Cl)nc1
active: [4] 0.385 µM
not listed: [14] | [15] | [16] | [19]
inactive: all other assays above

CC(Oc1cccc(Cl)c1)C(=O)O (stereo not given)
inactive: [1] | [2]

S=C1NCCN1
not listed: [3] | [14] | [15] | [16] | [19] | [20]
inactive: all other assays above

C[N+]1(C)CCCCC1
not listed: [3] | [14] | [15] | [16] | [18] | [19] | [20]
inactive: all other assays above

CN(C)[C@@H]1C(=O)C(C(N)=O)=C(O)[C@@]2(O)C(=O)C3=C(O)c4c(O)cccc4[C@@](C)(O)[C@H]3[C@H](O)[C@@H]12
inactive: [1] | [5] | [6] | [9] | [10]
active: [2] 88.2 µM | [3] 116 µM | [4] 12.1 µM | [7] 50 µM | [8] 70.5 µM | [11] 60.9 µM | [12] 50 µM | [13] 50 µM | [17] 50 µM | [18] 90.6 µM

CCCSP(=O)(OCC)SCCC
active: [1] 9.23 µM and 14.7 µM | [2] 15.8 µM and 20.4 µM
not listed: [19] | [20]
inactive: all other assays above

CCCSP(=O)(OCC)Oc1ccc(Br)cc1Cl (stereo not given)
inactive: [1] | [2] | [7] | [8] | [9] | [10] | [11] | [12] | [13] | [16] | [17]

C[Si](Cn1cncn1)(c1ccc(F)cc1)c1ccc(F)cc1
inactive: [2]
active: [1] 1610 nM

CC(C)=CC1C(C(=O)OCN2C(=O)C3=C(CCCC3)C2=O)C1(C)C (stereo not given)
inactive: [1] | [2]

CN1COCN(Cc2cnc(Cl)s2)C1=N[N+](=O)[O-]
not listed: [3] | [14] | [15] | [16] | [19] | [20]
inactive: all other assays above

Reference: PubChem BioAssay (EPA / NIEHS)
